Experimental data: PubChem BioAssay (NCI)
This is part of a sample that, as a whole, favours compounds with a hit. Of some 79,000 tested, about 15% had one in any assay. A number with no mark means an inactive call. Active and inactive are the calls of the source. Rule as the data show it: active = growth inhibition above about 70%; inactive = the rest.

What was measured:
[1] = NCI Yeast Anticancer Drug Screen. Data for the rad50 strain (AID 155);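 also: 0% = growth of vehicle-only cultures of the same strain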; conditions: S. cerevisiae rad50 strain growth inhibition; at 50.0 µM; hits give high values
Outline: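 Vehicle-treated cultures provide the reference for the growth inhibition reported for compound-exposed, repair-deficient yeast.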

[2] = NCI Yeast Anticancer Drug Screen. Data for the mec2-1 strain (AID 157); conditions: S. cerevisiae mec2-1 strain, at 50.0 µM, hits give high values
Outline: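 Mutant yeast (mec2-1) grown with compound; growth inhibition relative to vehicle control reported.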

[3] = NCI Yeast Anticancer Drug Screen. Data for the sgs1 mgt1 strain (AID 161);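 also: 0% = growth of cultures given vehicle only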; conditions: S. cerevisiae sgs1 mgt1 strain, at 50.0 µM, hits give high values
Outline: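 Percent growth inhibition was derived by comparing compound-exposed mutant yeast with vehicle-exposed cultures. The strain carries alterations in DNA damage repair.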

[4] = NCI Yeast Anticancer Drug Screen. Data for the cln2 rad14 strain (AID 165);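 also: 0% = growth equal to vehicle treated cultures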; conditions: S. cerevisiae cln2 rad14 strain, at 50.0 µM, hits give high values
Outline: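 Readout is yeast growth inhibition versus vehicle-treated controls, using a strain with cln2 and rad14 alterations exposed to compound.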

[5] = NCI Yeast Anticancer Drug Screen. Data for the bub3 strain (AID 167); conditions: S. cerevisiae bub3 mutant strain, at 50.0 µM, hits give high values
Outline: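 Mutant yeast screening strain plus compound; vehicle-treated cultures serve as the 0% inhibition reference.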

[6] = NCI Yeast Anticancer Drug Screen. Data for the mlh1 rad18 strain (AID 175); conditions: S. cerevisiae mlh1 rad18 strain growth inhibition; at 50.0 µM; hits give high values
Outline: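 Genetically defined yeast (DNA repair-deficient) exposed to compounds; growth inhibition determined relative to vehicle.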

Compound | growth inhibition [1] | growth inhibition [2] | growth inhibition [3] | growth inhibition [4] | growth inhibition [5] | growth inhibition [6]
N.N.NC(CS)C(=O)[O-].NC(CS)C(=O)[O-].[Pt+4] (stereo not given) | 15% | -4% | 3.25% | -21.6% | -12.8% | 15.4%
COP(=O)(Oc1ccccc1)Oc1ccccc1 | 17.6% | -17.5% | 23.9% | 13.1% | 25.9% | 18.5%
BrP(Br)(c1ccccc1)(c1ccccc1)c1ccccc1 | -1.6% | -28.8% | 17.1% | 25.4% | 10.7% | -0.1%
COP(=S)(c1ccccc1)N(C)C(=O)Oc1cccc(C(C)C)c1 (stereo not given) | 21.2% | 30.7% | 34.2% | 25.8% | 43.8% | 45.7%
O=[As](O)(O)c1cccc(Cl)c1 | 9.3% | -0.25% | -13.8% | 1.85% | 1.9% | -0.9%
CCC[CH2][Sn]([CH2]CCC)[CH2]CCC.CCC[CH2][Sn]([CH2]CCC)[CH2]CCC | 99.4% (active) | 99.7% (active) | 99.7% (active) | 99.5% (active) | 99.7% (active) | 99.2% (active)
CC(Br)CN(CC(C)Br)c1ccc(-c2ccccc2)cc1 (stereo not given) | 38.5% | 30% | 12.6% | 35.7% | 15.6% | 21.7%
CCOC(=O)N(NC(=O)c1ccc(N(CCCl)CCCl)cc1)C(C)=O | 6.2% | 8.95% | 3.15% | -15.5% | 5.65% | 30.9%
[C-]#[O+].[C-]#[O+].[C-]#[O+].[W].c1ccc([PH+](CC[PH+](c2ccccc2)c2ccccc2)CC[PH+](c2ccccc2)c2ccccc2)cc1 | 0.6% | -18.7% | -1.8% | 3.45% | 3.85% | 2.6%
NC(c1ccccc1)P(=O)(O)O (stereo not given) | -12.7% | -20.4% | -29.9% | 5.85% | -8.75% | -33.3%
CC#CC(O)(C(=O)OC)c1ccccc1 (stereo not given) | -7.35% | 12.6% | -20.8% | -23.6% | -5.1% | -1.9%
[C-]#[O+].[C-]#[O+].[C-]#[O+].[C-]#[O+].[C-]#[O+].[C-]#[O+].[C-]#[O+].[C-]#[O+].[C-]#[O+].[CH2-]C.[Co].[Co].[Co] | 25.6% | 9.9% | 19.1% | -2.3% | 24.2% | 33.8%
Cc1nc2ccccc2c(=O)n1-c1ccccc1 | -13.6% | -15.9% | 0% | 15.9% | 10.9% | -3.8%
C[C@]12CC[C@H]3[C@@H](CCC4=C[C@@H](OC5OCC(OC6OC(CO)C(O)C(O)C6O)C(O)C5O)CC[C@@]43C=O)[C@@]1(O)CCC2C1=CC(=O)OC1 (stereo not given in full) | -31.8% | -20.4% | -29.6% | -4.1% | -16.7% | 2.2%
O=[As]c1ccc(C(=O)Cl)cc1 (stereo not given) | -2.3% | -16.4% | -20.1% | 2.15% | -25.3% | 0.45%
CCOC(=O)C(N)C[S][Sn]([CH3])([CH3])[Cl] (stereo not given) | 19.1% | 21.8% | 20.6% | 18.2% | 21.7% | -26.6%
CN(C)CC1C(O)C2CCN1CC2 (stereo not given) | 3.95% | 9.3% | -3.1% | -5.3% | -5.5% | -1.85%
O=P(CCP(=O)(c1ccccc1)c1ccccc1)(c1ccccc1)c1ccccc1 | -17.6% | -23.1% | -0.5% | 26.2% | 3.2% | 3.75%
O=P(O)(O)SP(=O)(O)O.[Zn+2] | -20.9% | 9.55% | -15.8% | -8.7% | -12.6% | -1.35%
C#[C][Sn]([CH2]CCC)([CH2]CCC)[CH2]CCC | 99% (active) | 99.5% (active) | 99.2% (active) | 99.1% (active) | 99.3% (active) | 99.2% (active)

Compound | growth inhibition [1] | growth inhibition [2] | growth inhibition [3] | growth inhibition [4] | growth inhibition [5] | growth inhibition [6]
CNc1cccc2ccccc12 | -3.3% | -14.1% | -54.5% | -36.5% | -28.6% | -0.35%
O=C(O)[C@H](O)[C@@H](O)C(=O)O.[Pb] | 7.05% | -4.35% | -2.9% | -36.9% | 6.85% | -9.2%
CCC1CN1P1(=O)OCC(C)(N)CO1 (stereo not given) | -9.45% | 0.7% | -7.35% | 42.6% | -29.1% | -10.6%
NNC(=O)c1ccccc1 | -1.8% | -2.05% | -11.8% | -36% | -1.25% | -19%
CN(C)P(=O)(N(C)C)N(C)C.[CH3][Sn]([CH3])([Cl])[Cl] | 5.75% | -1.2% | 52.4% | 49.9% | 63.8% | 82.2% (active)
C#CC(=O)[O][Sn]([c]1ccccc1)([c]1ccccc1)[c]1ccccc1 | 99% (active) | 99.1% (active) | 99.3% (active) | 99.2% (active) | 98.9% (active) | 99% (active)
CC(C)OP(=O)(OC(C)C)C(N(C)C)P(=O)(OC(C)C)OC(C)C.[Cl][Sn]([Cl])([Cl])[c]1ccccc1 | -10.9% | -10.2% | 2.1% | 28.8% | 7.85% | 1.5%
Cc1ccc2c3c(c(=O)oc2c1)[C@H](C)C[C@@](C)(CO)O3 | -8.35% | 1.9% | 9.8% | -5.4% | 3.7% | -7.35%
Clc1ccc(NC2=NCCS2)cc1Cl | -9% | -22.8% | 41.4% | -7.55% | -3.05% | 10.9%
N#CC1=C(C#N)C(=O)C(Cl)=C(Cl)C1=O | 14.9% | 24.9% | 16.9% | 8.7% | 16.6% | 29.2%
CC(=O)Cc1ccc2c(c1)OCO2 | 13.2% | -11.4% | -0.35% | 1.1% | -16.9% | 22.9%
COc1ccc(OC)c(CCc2cc(OC)ccc2OC)c1 | -7.85% | -13.2% | -9.95% | -40.1% | 13.2% | -28%
C[N+](C)(C)CC1CCCC/C1=N\O (stereo not given) | 23.2% | 0.3% | 9.75% | 39% | 8.6% | 39.3%
O=C(C/C(=N/O)C(=O)NC1=C(Cl)C(=O)c2ccccc2C1=O)CC(c1ccccc1)c1c(O)c2ccccc2oc1=O (stereo not given) | 39.5% | 81.1% (active) | 82.5% (active) | 76.8% (active) | 84.7% (active) | 87.6% (active)
COC(=O)c1c(C(=O)OC)c1=[N+]=[N-] | 5.2% | -5.35% | -0.95% | -10.8% | -0.15% | 6%
O=P(NCCCl)(NCCCl)Oc1ccccc1 | -19.5% | -0.5% | -18.8% | -16.1% | -7.25% | -13.1%
CP1(=O)CC23CCCCC2(C1)O3 (stereo not given) | 2% | -29.9% | -3.3% | -44.2% | -15% | -7.9%
CCCCCCCCCCCCCCCC(=O)[O][Hg][c]1ccccc1 | 97.6% (active) | 96.7% (active) | 99% (active) | 98.1% (active) | 99.2% (active) | 98.8% (active)
Nc1nc(N)c2[nH]c(N)nc2n1 | -9.65% | -12.2% | -8.9% | -14.4% | 3.45% | -55.3%
NCCc1ccccc1 | 0.15% | -20.6% | 1.5% | -17.4% | -18.3% | -9.9%
